Measurements reported in the supplement of paper PMC12067093, “Discovery and optimisation of a covalent ligand for TRIM25 and its application to targeted protein ubiquitination” (Chemical Science, 2025).
The full data set covers some 21,000 targets. This sample favours those with the largest changes.

Target: XPOT_O43592_877_HIVPACFLAPLK (UniProt O43592)
Experiment: probe-labelled cysteine peptide fold change vs DMSO (competition) (log2 fold change); higher = less target engagement (more negative = stronger competition)
Conditions: THP-1, incubation time: 4 h
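Note: competitive chemoproteomic profiling in live THP-1 cells with an iodoacetamide desthiobiotin (IA-DTB) probe, comparing probe-labelled peptide intensities in compound-treated cells against DMSO-treated controls.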

Chain of UniProt O43592 (O43592 whole entry, looked up): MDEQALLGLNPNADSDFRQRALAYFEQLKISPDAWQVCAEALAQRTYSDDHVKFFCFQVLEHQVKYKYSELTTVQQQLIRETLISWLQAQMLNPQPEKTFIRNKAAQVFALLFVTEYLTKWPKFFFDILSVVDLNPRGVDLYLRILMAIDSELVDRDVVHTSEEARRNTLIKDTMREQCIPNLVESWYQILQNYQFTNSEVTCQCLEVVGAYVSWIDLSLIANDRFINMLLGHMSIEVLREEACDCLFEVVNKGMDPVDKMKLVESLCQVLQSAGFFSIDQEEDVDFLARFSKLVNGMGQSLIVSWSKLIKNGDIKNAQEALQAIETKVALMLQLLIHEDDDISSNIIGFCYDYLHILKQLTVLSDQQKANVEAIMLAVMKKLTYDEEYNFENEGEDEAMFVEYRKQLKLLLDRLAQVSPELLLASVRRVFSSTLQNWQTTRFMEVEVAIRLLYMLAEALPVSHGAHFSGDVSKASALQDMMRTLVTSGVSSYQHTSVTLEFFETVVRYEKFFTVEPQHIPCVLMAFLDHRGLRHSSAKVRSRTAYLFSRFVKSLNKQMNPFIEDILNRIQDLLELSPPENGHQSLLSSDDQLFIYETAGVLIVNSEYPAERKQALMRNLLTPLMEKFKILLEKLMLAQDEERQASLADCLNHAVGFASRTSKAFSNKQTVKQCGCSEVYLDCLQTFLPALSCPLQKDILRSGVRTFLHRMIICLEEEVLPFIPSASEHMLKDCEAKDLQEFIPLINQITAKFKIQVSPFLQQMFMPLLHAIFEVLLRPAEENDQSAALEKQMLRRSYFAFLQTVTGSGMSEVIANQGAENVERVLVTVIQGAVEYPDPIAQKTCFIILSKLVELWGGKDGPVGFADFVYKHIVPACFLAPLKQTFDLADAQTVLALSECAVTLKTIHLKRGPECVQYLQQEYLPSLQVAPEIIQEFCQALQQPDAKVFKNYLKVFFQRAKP

With `CC1Cc2ccccc2N1C(=O)C1CCCN(C(=O)CCl)C1` (mixture of isomers) [TRIM25 ligand 11 (diastereomer mixture)] the “probe-labelled cysteine peptide fold change” value (10 µM) was 0.0433 and the “probe-labelled cysteine peptide fold change” value (50 µM) was 0.0734.
